Only some compounds are listed: those with a hit (about 11% of all), similar ones and a draw of the others.
HCV inh: blocks hepatitis C virus | Huh7.5.1 HCVcc-Cre infection, luciferase reporter, 44 h | Potency, µM (highest dose often 41.8 µM), usual class: inhibitors | 3.4% of 340,000 active
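Infectious HCV cell culture screen: compound-treated cells (1,000/well, pre-plated 4 h) are infected with HCVcc-Cre at roughly 0.5 moi and grown 44 h. Infection is quantified by luciferase signal after 15 min substrate incubation at room temperature.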
AMA1-RON2 inh: AMA1-RON2 (P. falciparum) interaction inhibition | AlphaScreen AMA1-biotinylated RON2 peptide binding | Potency, µM (titrated, usually from 58.2 µM), actives largely listed as inhibitors | 0.2% of 360,000 active | AID 720542; also: nearly all actives have a fitted effect of over 45% in size
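AMA1 (3D7) with his tag at 25 nM final met compounds first, then biotinylated RON2 peptide at 25 nM; detection used donor plus acceptor beads, 10 µg/mL apiece, read by AlphaScreen after 30 min at room temperature.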
Pf growth 48h: inhibits P. falciparum growth in the first generation, 48 h; P. falciparum luciferase growth in erythrocytes, 48 h; Potency, µM (titrated, usually from 28.7 µM), usual class: inhibitors; 5.9% of 310,000 active; AID 504832
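A one-generation exposure of luciferase-tagged malaria parasites in RPMI 1640/Albumax erythrocyte culture, 37 C and 5% CO2. Inhibition is inferred from decreased luminescence after adding detection reagent.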
Pf growth 96h: P. falciparum growth inhibition at 96 hours; P. falciparum luciferase reporter growth, 96 h; Potency, µM (top dose mostly 28.7 µM), usual class: inhibitors; 6.9% of 320,000 active
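Two parasite generations (96 h, 37 C, 5% CO2) of compound exposure in infected erythrocytes (0.05% parasitemia, 2% hematocrit). Luciferase-reporter P. falciparum; decreased luminescence indicates inhibited growth, aimed at apicoplast-acting delayed death.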
A number is an active result; n = inactive; u = inconclusive; x = not tested or not shown; [ ] = another dose, or the depositor's remark. Calls follow the shape of the dose curve; as a rule, active = well fitted curve in the direction sought with a large enough effect; inconclusive = small, poorly fitted or top-dose-only effect, or another doubt; inactive = no such curve, though single readings can be large; an effect the other way counts as inactive or inconclusive.

SMILES	HCV inh	AMA1-RON2 inh	Pf growth 48h	Pf growth 96h
CCOc1cc(/C=N/O)cc(Br)c1OCC	u	n	n	n
Cc1oc2c(c1C(=O)c1ccc(Cl)cc1)C(=O)C(=O)c1ccccc1-2	10µM	n	u	u
CCOC(=O)c1cc2c(=O)n3ccccc3nc2n(CC(C)C)c1=NC(=O)c1ccco1	u	n	10.4µM	x
COc1ccc(OC(=O)c2ccncc2)cc1	n	n	n	n
CCc1ccc2c(CN3CCN(S(=O)(=O)c4ccccc4F)CC3)cc(=O)oc2c1	13µM	n	x	x
COc1ccccc1CCC(=O)Nc1ccc2c(c1)CN(CCCn1cccn1)CC2	n	n	8.3µM	n
O=C1C2C(c3ccccc3)(C(=O)N1c1ccc(Cl)cc1)C2(c1ccccc1)c1ccccc1 (stereo not given)	u	n	4.15µM	u
CCC(C)(C)n1nnnc1C(c1cc2ccc(OC)cc2[nH]c1=O)N1CCc2ccccc21 (stereo not given)	n	n	5.22µM	n
Cn1nc(C(=O)OCC(=O)Nc2sccc2C(N)=O)c2ccccc2c1=O	n	n	n	n
CN(C)c1cc[n+](CC(=O)Nc2cc(C(F)(F)F)ccc2Cl)cc1	n	n	1.7µM	0.83µM
CC(C)(C)OC(=O)C[C@H]1C/C=C\C[C@@H](CC(=O)NCCO)C(=O)N[C@H](Cc2ccccc2)COC1=O	n	n	x	x
COc1cc(C(c2c(C)[nH][nH]c2=O)c2c(C)[nH][nH]c2=O)cc(Br)c1OC	n	n	n	7.38µM
Cc1ccn(C(=O)c2ccc(NC(=O)C3CC3)cc2)n1	n	n	n	n
Cc1cc(N(C)C)c(C#N)c(NCc2ccccc2)n1	n	n	n	u
COc1ccc(-c2cc([C@H]3[C@@H]4C=CCC[C@@]4(C)C(=O)N3Cc3ccccc3)ccc2F)cc1	n	n	u	u
Cc1cc(-c2csc(N)n2)c(C)n1-c1ccc(Cl)c(Cl)c1	u	n	n	n
CCn1c(-c2ccccc2SC)n[nH]c1=S	n	n	n	u
CCN=C1S/C(=C\c2ccc(O)c(OCC)c2)C(=O)N1CC	u	n	n	u
CCN1CCCC1CNC(=O)c1cc(NC(C)=O)c(N(C)C)cc1OC (stereo not given)	n	n	n	u
Cc1ccc(NC(=S)Nn2cnnc2)c(C)c1	x	x	n	n
COc1cccc(C(=O)Nc2cc(C(=O)NCc3ccc(C)cc3)ccc2N2CCC3(CC2)CC(c2cccc(Br)c2)=NO3)c1	n	n	10µM	n
CC(C)CSCC1OC(n2cnc3c(N)nccc32)C(O)C1O (stereo not given)	x	n	x	x
C[n+]1ccccc1/C=C/c1c(F)cccc1F	u	n	13.1µM	u
CCOC(=O)C(C)Oc1ccc(C2NC(=O)NC(C)=C2C(=O)Nc2ccccc2C)cc1 (stereo not given)	n	n	10µM	u
COc1cccc(C(C#N)NCCCNC(C#N)c2cccc(OC)c2OC)c1OC (stereo not given)	n	n	x	x
SMILES	HCV inh	AMA1-RON2 inh	Pf growth 48h	Pf growth 96h
O=C(Nc1ccc(Cl)c(C(F)(F)F)c1)NC1CC2CCCC(C1)N2Cc1ccccc1 (stereo not given)	25.1µM	n	u	u
NS(=O)(=O)c1ccc(CNC(=S)NCc2ccc(F)cc2)cc1	n	n	n	10µM
Cc1cc(-c2nnc3n2N=C(c2ccc(F)cc2)CS3)n[nH]1	n	n	n	u
C/C(=N\NC(=O)c1c(C)nc2ccccn12)c1ccc(O)cc1O	6.3µM	n	u	3.3µM
CN1CCN(C(=O)c2ccc3c(Cl)c4c(nc3c2)CCCC4)CC1	n	n	n	13.1µM
NC(=O)CNC(=O)[C@@H]1CC2(CC(c3cccc(Br)c3)=NO2)CN1C(=O)c1ccc(Br)cc1 (stereo not given in full)	n	n	n	n
COC(=O)c1ccc(S(=O)(=O)NC(C)(C)C)n1C	n	n	n	n
Cc1ccc(C(=O)C2=C(O)C(=O)N(Cc3ccco3)C2c2ccc(N(C)C)cc2)o1 (stereo not given)	n	n	u	11.7µM
CN(C)CCN1C(=O)C(=O)/C(=C(/O)c2ccc(S(=O)(=O)N3CCOCC3)cc2)C1c1ccc(F)cc1 (stereo not given)	n	n	n	n
CCc1ccc(Nc2n[n+](-c3ccccc3)c(-c3cc(OC)c(OC)cc3Br)s2)cc1	u	n	u	12µM
